According to PubChem BioAssay AID1159580 (chemical genetic matrix, 2015):
Values joined by “and” are separate entries in the source; they are usually repeats but may differ in a detail not shown here. Equal values may be shown once. In all, about 5,500 compounds went through this assay and about 2,000 (36%) were called active. Not shown: some 18% with an inconclusive outcome. Cut-off read from the data, not from the text of the source: active = normalized growth mostly below about 0.91 (no sharp cut-off); inconclusive = no clear call, values can overlap the other calls; inactive = mostly above about 0.92. Some of the results follow.

Assay: chemical genetic growth profiling, strain panel (AID 1159580);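 note: tested at 20 µM; growth read once vehicle control cultures reached saturation at 30 °C; 1 = growth at the plate median or of vehicle wells; lower values mean less growth of the strain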
Conditions: S. cerevisiae deletion strains, growth OD

Measured: normalized growth

CC(=O)N[C@@H](CCC(=O)O)C(=O)O
inactive: locus YAL021C, strain ccr4, stronger effect = lower value 1.03 | locus YAL026C, strain drs2, stronger effect = lower value 1.03 | locus YAL030W, strain snc1, stronger effect = lower value 1.01 | locus YBL061C, strain skt5, stronger effect = lower value 1.03 | locus YBR009C, strain hhf1, stronger effect = lower value 0.994 | locus YBR021W, strain FUR4, stronger effect = lower value 1.01 | locus YBR023C, strain chs3, stronger effect = lower value 1.03 | locus YBR171W, strain sec66, stronger effect = lower value 1.03 | locus YBR229C, strain ROT2, stronger effect = lower value 1 | locus YBR231C, strain swc5, stronger effect = lower value 1.02 | locus YBR279W, strain paf1, stronger effect = lower value 1.02 | locus YCL011C, strain gbp2, stronger effect = lower value 1.02 | locus YCL016C, strain dcc1, stronger effect = lower value 1.03 | locus YCL029C, strain bik1, stronger effect = lower value 1.02 | locus YCL069W, strain vba3, stronger effect = lower value 1.02 | locus YCR088W, strain abp1, stronger effect = lower value 1.02 | locus YDL005C, strain med2, stronger effect = lower value 1.02 | locus YDL035C, strain GPR1, stronger effect = lower value 1.01 | locus YDL040C, strain nat1, stronger effect = lower value 1.01 | locus YDL074C, strain BRE1, stronger effect = lower value 1.02 | locus YDL101C, strain DUN1, stronger effect = lower value 1.01 | locus YDL134C, strain PPH21, stronger effect = lower value 1.01 | locus YDL185W, strain tfp1, stronger effect = lower value 1 | locus YDL192W, strain arf1, stronger effect = lower value 1.01 | locus YDR001C, strain nth1, stronger effect = lower value 1.02 | locus YDR069C, strain doa4, stronger effect = lower value 1.03 | locus YDR101C, strain arx1, stronger effect = lower value 1.02 | locus YDR137W, strain rgp1, stronger effect = lower value 1.04 | locus YDR150W, strain NUM1, stronger effect = lower value 0.99 | locus YDR159W, strain sac3, stronger effect = lower value 1.01 | locus YDR162C, strain NBP2, stronger effect = lower value 1.01 | locus YDR195W, strain ref2 1.02 | locus YDR297W, strain sur2, stronger effect = lower value 1.02 | locus YDR318W, strain mcm21, stronger effect = lower value 1.03 | locus YDR334W, strain swr1, stronger effect = lower value 1.02 | locus YDR335W, strain msn5, stronger effect = lower value 1.02 | locus YDR388W, stronger effect = lower value 1.01 | locus YDR392W, strain spt3, stronger effect = lower value 1.05 | locus YDR502C, strain sam2, stronger effect = lower value 1.01 | locus YEL003W, strain gim4, stronger effect = lower value 1.01 | locus YEL037C, strain rad23, stronger effect = lower value 1.02 | locus YEL061C, strain CIN8 (second series), stronger effect = lower value 1.02 | locus YEL061C, strain CIN8, stronger effect = lower value 1.01 | locus YER015W, strain faa2, stronger effect = lower value 1.02 | locus YER016W, strain bim1, stronger effect = lower value 1.03 | locus YER110C, stronger effect = lower value 1.01 | locus YER111C, strain swi4, stronger effect = lower value 1.02 | locus YER155C, strain BEM2 (second series), stronger effect = lower value 1.01 | locus YER155C, strain BEM2, stronger effect = lower value 1.01 | locus YER167W, strain BCK2, stronger effect = lower value 1.01 | locus YFR010W, strain ubp6, stronger effect = lower value 1.01 | locus YGL078C, strain dbp3, stronger effect = lower value 0.996 | locus YGL086W, strain mad1, stronger effect = lower value 0.986 | locus YGL167C, strain pmr1, stronger effect = lower value 1.02 | locus YGL173C, strain kem1, stronger effect = lower value 1.01 | locus YGL227W, strain vid30, stronger effect = lower value 1.02 | locus YGL240W, strain doc1, stronger effect = lower value 1.01 | locus YGL248W, strain PDE1, stronger effect = lower value 1 | locus YGL253W, strain hxk2, stronger effect = lower value 1.04 | locus YGR078C, strain PAC10, stronger effect = lower value 0.999 | locus YGR135W, strain pre9, stronger effect = lower value 1.01 | locus YGR252W, strain gcn5, stronger effect = lower value 0.974 | locus YHR013C, strain ard1, stronger effect = lower value 1.06 | locus YHR027C, strain rpn1, stronger effect = lower value 1.02 | locus YHR030C, strain SLT2, stronger effect = lower value 1 and 0.981 | locus YHR079C, strain IRE1 (second series), stronger effect = lower value 1.02 | locus YHR079C, strain IRE1, stronger effect = lower value 0.981 | locus YHR094C, strain hxt1, stronger effect = lower value 1.01 | locus YHR129C, strain ARP1, stronger effect = lower value 1 | locus YHR142W, strain chs7, stronger effect = lower value 1.05 | locus YHR200W, strain rpn10, stronger effect = lower value 1 | locus YIL066C, strain RNR3, stronger effect = lower value 1.01 | locus YIL073C, strain SPO22, stronger effect = lower value 1.06 | locus YIL125W, strain kgd1, stronger effect = lower value 1 | locus YIR030C, strain dcg1, stronger effect = lower value 1.01 | locus YJL092W, strain hpr5, stronger effect = lower value 1.02 | locus YJL095W, strain BCK1 (second series), stronger effect = lower value 1.03 | locus YJL095W, strain BCK1, stronger effect = lower value 1.01 and 0.983 | locus YJL115W, strain asf1, stronger effect = lower value 1.01 | locus YJL129C, strain trk1, stronger effect = lower value 1.04 | locus YJL134W, strain LCB3, stronger effect = lower value 1.01 | locus YJL154C, strain vps35, stronger effect = lower value 1.02 | locus YJL164C, strain tpk1, stronger effect = lower value 1.01 | locus YJL166W, strain qcr8, stronger effect = lower value 1 | locus YJL168C, strain set2, stronger effect = lower value 1.01 | locus YJL187C, strain SWE1 (second series), stronger effect = lower value 1.01 | locus YJL187C, strain SWE1, stronger effect = lower value 1.03 | locus YJR043C, strain POL32, stronger effect = lower value 0.999 | locus YJR066W, strain TOR1, stronger effect = lower value 0.909
